# Results filed as inconclusive are left out. Unmarked numbers belong to inactive results. The source made the active and inactive calls. The call rests on the fitted dose curve; in most records, active means well fitted inhibition curve with a large enough effect; inconclusive means small, poorly fitted or top-dose-only effect; inactive means flat fitted curve, though single readings scatter.
# Molecular target: Glutathione peroxidase 1 (Homo sapiens) (UniProt P07203)
# Assay: Primary qHTS Assay for Inhibitors of Recombinant Selenoprotein Glutathione Peroxidase 1 (GPX1) (AID 1845191)
# Conditions: recombinant GPX1, GR-coupled NADPH fluorescence, 15 min; series mostly up to 48.8 µM; activity, negative = inhibition: at the top concentration
# Method in brief: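 10 nM GPX1 + cpd, 30 min RT; start w/ 1 mM GSH, 0.5 mM cumene hydroperoxide, 0.5 mM NADPH, 100 nM GR, 0.01% BSA; buffer 50 mM Tris-HCl pH 7.5, 2 mM EDTA, 150 mM NaCl; Fl 340/450, 0 & 15 min.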
# Further: nearly all actives have a fitted effect of over 65% in size.
# On the % scale 0 is the no-effect control and ±100 the full control effect.
# Glutathione peroxidase 1 (Homo sapiens), sequence (P07203 whole entry, looked up): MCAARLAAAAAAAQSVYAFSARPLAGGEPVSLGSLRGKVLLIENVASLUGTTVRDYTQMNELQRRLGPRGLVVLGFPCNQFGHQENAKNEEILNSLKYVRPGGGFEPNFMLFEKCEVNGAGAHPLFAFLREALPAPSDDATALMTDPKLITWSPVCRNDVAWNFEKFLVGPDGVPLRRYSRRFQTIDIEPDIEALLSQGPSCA
SMILES,outcome,"activity, negative = inhibition [%]"
CC(C)OC(=O)[C@H](C)N[P@](=O)(CO[C@H](C)Cn1cnc2c(N)ncnc21)Oc1ccccc1,inactive,–
CC(=O)OC1C[C@H](O[C@@H]2C(O)C[C@H](O[C@@H]3C(O)C[C@@H](OC4CC[C@]5(C)C(CCC6C5CC(O)[C@@]5(C)C(C7=CC(=O)OC7)CC[C@@]65O)C4)OC3C)OC2C)O[C@H](C)[C@H]1O[C@H]1OC(CO)C(O)C(O)C1O (stereo partly specified),inactive,–
CN(C(=O)/C=C/c1ccoc1)[C@@H]1CC[C@@]2(O)[C@H]3Cc4ccc(O)c5c4[C@@]2(CCN3CC2CC2)[C@H]1O5,–,-13.2

# Molecular target: Phospholipid hydroperoxide glutathione peroxidase GPX4 (Homo sapiens) (UniProt P36969)
# Assay: Primary qHTS Assay for Inhibitors of Recombinant Selenoprotein Glutathione Peroxidase 4 (GPX4) (AID 1845192)
# Conditions: recombinant GPX4, GR-coupled NADPH fluorescence, 15 min; series mostly up to 50 µM; activity change, negative = inhibition: at the top concentration
# Method in brief: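 NADPH consumption, followed by fluorescence at 340/450 nm between 0 and 15 min, reports GPX4 activity via coupled glutathione reductase (100 nM). Enzyme 200 nM was pre-exposed to compound 30 min; 0.5 mM cumene hydroperoxide and 1 mM GSH served as substrates.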
# Phospholipid hydroperoxide glutathione peroxidase GPX4 (Homo sapiens), sequence (P36969 whole entry, looked up): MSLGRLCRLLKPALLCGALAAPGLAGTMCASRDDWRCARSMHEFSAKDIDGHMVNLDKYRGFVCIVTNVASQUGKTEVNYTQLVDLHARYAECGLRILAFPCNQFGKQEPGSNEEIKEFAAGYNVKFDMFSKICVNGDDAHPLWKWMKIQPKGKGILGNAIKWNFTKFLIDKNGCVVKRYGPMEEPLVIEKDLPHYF
SMILES,outcome,"activity change, negative = inhibition [%]"
CC(C)OC(=O)[C@H](C)N[P@](=O)(CO[C@H](C)Cn1cnc2c(N)ncnc21)Oc1ccccc1,inactive,–
CC(=O)OC1C[C@H](O[C@@H]2C(O)C[C@H](O[C@@H]3C(O)C[C@@H](OC4CC[C@]5(C)C(CCC6C5CC(O)[C@@]5(C)C(C7=CC(=O)OC7)CC[C@@]65O)C4)OC3C)OC2C)O[C@H](C)[C@H]1O[C@H]1OC(CO)C(O)C(O)C1O (stereo partly specified),inactive,–
CN(C(=O)/C=C/c1ccoc1)[C@@H]1CC[C@@]2(O)[C@H]3Cc4ccc(O)c5c4[C@@]2(CCN3CC2CC2)[C@H]1O5,–,-21.3

# Source: PubChem BioAssay (NCATS)
